Consider 43 molecules from PubChem BioAssay AID588591 (National Center for Advancing Translational Sciences (NCATS), 2011).

Among all 390,000 compounds or so, about 4,700 (1.2%) were called active. About 4% were inconclusive and are not listed. The sample as a whole holds a higher share of actives than the screen did. Values without a mark were called inactive. The call rests on the fitted dose curve; in most records, active means well fitted inhibition curve with a large enough effect; inconclusive means small, poorly fitted or top-dose-only effect, or another doubt; inactive means no such curve, though single readings can be large or run the other way.
On the % scale 0 is the no-effect control and ±100 the full control effect; potency means the concentration at half of the fitted maximal effect.

DNA polymerase eta (Homo sapiens), sequence (Q9Y253 whole entry, looked up): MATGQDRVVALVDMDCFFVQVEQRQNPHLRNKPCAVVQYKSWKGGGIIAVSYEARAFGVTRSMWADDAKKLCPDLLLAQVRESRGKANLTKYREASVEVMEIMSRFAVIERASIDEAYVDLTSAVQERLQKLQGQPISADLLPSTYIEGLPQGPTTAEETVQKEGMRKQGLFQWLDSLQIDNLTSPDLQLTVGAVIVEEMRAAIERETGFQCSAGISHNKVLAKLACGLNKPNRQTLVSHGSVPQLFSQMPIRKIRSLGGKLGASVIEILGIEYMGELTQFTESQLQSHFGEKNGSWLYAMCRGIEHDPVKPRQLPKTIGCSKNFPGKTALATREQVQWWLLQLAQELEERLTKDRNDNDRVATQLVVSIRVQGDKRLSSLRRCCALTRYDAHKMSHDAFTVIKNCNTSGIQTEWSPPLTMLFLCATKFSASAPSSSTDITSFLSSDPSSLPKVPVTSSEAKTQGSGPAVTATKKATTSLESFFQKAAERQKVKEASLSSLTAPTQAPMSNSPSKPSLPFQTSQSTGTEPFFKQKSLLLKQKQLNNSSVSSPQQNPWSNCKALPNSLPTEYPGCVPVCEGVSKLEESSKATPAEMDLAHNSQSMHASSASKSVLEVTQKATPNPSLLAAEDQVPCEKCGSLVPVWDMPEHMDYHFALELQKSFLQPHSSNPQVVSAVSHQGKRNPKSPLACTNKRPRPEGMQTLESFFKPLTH

The assay has as its target DNA polymerase eta (Homo sapiens) (UniProt Q9Y253). In words: qHTS for Inhibitors of Polymerase Eta. The note with it: recombinant Pol eta, fluorescent DNA replication assay; series mostly up to 114 µM; activity change, negative = inhibition: at the top concentration. In outline: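 Fluorescent replication assay: 50 nM final substrate added after a 15 min room-temperature compound preincubation with 10 nM enzyme. Signal taken at 0 min and again at 10 min.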
A general note: In qHTS, concentration-response curves come from the screen itself.
With `O=C(O)/C(=C/c1c(C(=O)O)[nH]c2cc(Cl)cc(Cl)c12)c1ccccc1`, the “activity change, negative = inhibition” value is 1.06% [at 57.1 µM].

Turning to `Cc1cc(C(=O)N/N=C/c2ccc(O)c([N+](=O)[O-])c2)c(C)n1-c1ccc(F)cc1`, the Potency is 8.91 µM (active).

As for `O=C(O)c1ccc2c(=O)n3c(nc2c1)/C(=C/c1ccc(OC(F)F)cc1OC(F)F)CC3`, the “activity change, negative = inhibition” value was -17.6%.

In the case of `CCCCNC(=O)c1cc(-c2ccc(Cl)c(Cl)c2)on1`, the “activity change, negative = inhibition” value was -6.17%.

Turning to `O=C(O)c1cccc2c1C(=O)N(C1CCCC1)C2`, the Potency entry is “inactive”.

As for `O=C(NCCCO)C(=O)Nc1c2c(nn1-c1ccccc1)CSC2`, the “activity change, negative = inhibition” value is -7.49%.

Regarding `Cc1cccc(C)c1-n1ncc(C(=O)NCCCN2CCCCC2)c1C1CCN(C(=O)OC(C)(C)C)CC1`, the “activity change, negative = inhibition” value was -12.6%.

For `COCCNc1ncnc2c1c(-c1ccccc1)cn2-c1ccc(C)c(Cl)c1`, the “activity change, negative = inhibition” value was -3.31%.

For the molecule `CC1CN(C(=O)N2CCC(C(=O)NCc3cccs3)CC2)c2ccccc2O1` (stereo not drawn), the “activity change, negative = inhibition” value is -18.7%.

As for `Cc1ccccc1-c1nc(SCC(=O)N(C)c2ccccc2)c2c(=O)n(C)c(=O)n(C)c2n1`, the “activity change, negative = inhibition” value was -25%.

`Cc1ccccc1NC(=O)Cn1cc(C(=O)c2cccs2)c2ccccc21`: the “activity change, negative = inhibition” value is -17.3%.

As to `Cn1c(=O)c2ccccc2n(CC(=O)Nc2ccc3c(c2)OCCO3)c1=O`, the “activity change, negative = inhibition” value was 0.575%.

Regarding `CCN(CC)CCOc1ccc2c(c1)C(=NNC(=O)c1ccccn1)c1cc(OCCN(CC)CC)ccc1-2`, the Potency is 22.4 µM (active).

In the case of `Cc1cc(C)n2nc(SCC(=O)NC(=O)NCc3ccco3)nc2n1`, the “activity change, negative = inhibition” value is -12.1%.

On to `Cc1ccc(NC(=O)CSc2nnc3[nH]c(=O)cc(C)n23)cc1Cl`, for which the “activity change, negative = inhibition” value is 16.8%.

Take `Cc1ccsc1C(=O)NCCc1ccco1`: the Potency was 22.4 µM (active).

As for `Cc1ccc2nc(N3C(=O)C(O)=C(C(=O)c4ccco4)C3c3cccc(O)c3)sc2c1` (stereo not drawn), the Potency was 50.1 µM (active).

Turning to `CCN(C(=O)COC(=O)CCC(=O)c1cccs1)C1CCCCC1`, the “activity change, negative = inhibition” value was -2.01%.

Turning to `O=C(CSc1ncc(S(=O)(=O)c2ccc(Br)cc2)c(=O)[nH]1)Nc1ccc2c(c1)OCCO2`, the “activity change, negative = inhibition” value is -18.1%.

As to `COc1ccccc1C(=O)OCC(=O)NCCNC(=O)COC(=O)c1ccccc1OC`, the “activity change, negative = inhibition” value is 0.945%.

Consider `CC1(c2ccccc2Cl)NC(=O)N(CC(=O)NC(=O)NCc2ccco2)C1=O` (stereo not drawn), for which the “activity change, negative = inhibition” value is -4.59%.

Turning to `COc1ccc(-c2cn3c(C)c(C(=O)Nc4cc(C)cc(C)c4)sc3n2)cc1`, the “activity change, negative = inhibition” value is -8.51%.

`Cc1ccccc1S(=O)(=O)N1[C@@H](c2cccc(Cl)c2)C(C(=O)O)=CC[C@H]1c1ccc(Cl)cc1`: the Potency is 89.1 µM (active).

With `CCOC(CNC(=O)C1CCN(S(=O)(=O)c2ccc3nc4c(c(C(=O)O)c3c2)CC(C)CC4)CC1)OCC` (stereo not drawn), the Potency is 31.6 µM (active).

For the molecule `COc1ccccc1N1CC(C(=O)Nc2nnc(SCC(=O)NC(C)C)s2)CC1=O` (stereo not drawn), the “activity change, negative = inhibition” value is 4.61%.

`O=C(CCNC(=O)c1ccc([N+](=O)[O-])cc1)Nc1ccccc1N1CCOCC1`: the “activity change, negative = inhibition” value was -11%.

For the molecule `CCCCn1cc(S(=O)(=O)c2ccc(OCC)cc2)c(=O)c2cc(OC)c(OC)cc21`, the “activity change, negative = inhibition” value is -18.6%.

Turning to `O=C(N/N=C/c1ccc(OCC2COCCO2)cc1)c1ccc(Br)cc1` (stereo not drawn), the “activity change, negative = inhibition” value is -9.88%.

With `Cc1ccc(C)c(NC(=O)CSC2=Nc3ccccc3N=C(c3ccc(F)cc3)C2)c1`, the “activity change, negative = inhibition” value is -6.54%.

Consider `Cc1c(C)n2c(SCC(=O)N3CCCC3)nnc2[nH]c1=O`, for which the “activity change, negative = inhibition” value was -18.5%.

In the case of `COc1ccc(C2C(=O)N(C3CCCCC3)CC(=O)N2Cc2ccccc2Cl)cc1OC` (stereo not drawn), the “activity change, negative = inhibition” value is -3.95%.

In the case of `CCCN1C(=O)C(O)(CC(=O)c2ccc(CC)cc2)c2cc(Br)ccc21` (stereo not drawn), the “activity change, negative = inhibition” value was -2.45%.

As to `Cc1ccc2cc(/C=N/Nc3ccc(C(=O)O)cc3)c(Cl)nc2c1`, the Potency is 50.1 µM (active).

As to `COc1cccc(NC(=O)CSC2=Nc3ccccc3C3=NC(CC(=O)NC4CCCCC4)C(=O)N23)c1` (stereo not drawn), the “activity change, negative = inhibition” value is -0.885%.

Take `CCCCN(CCCNC(=O)c1cc(Nc2ccccc2OC)nc2ccccc12)c1ccccc1`: the “activity change, negative = inhibition” value is -8.91%.

In the case of `CC(=O)c1sc(N2C(=O)c3oc4ccccc4c(=O)c3C2c2ccc(C)cc2)nc1C` (stereo not drawn), the “activity change, negative = inhibition” value is -12.5%.

For the molecule `COC(=O)c1ccccc1NC(=O)C(Cc1ccccc1)N1Cc2ccccc2C1=O` (stereo not drawn), the “activity change, negative = inhibition” value was -15.5%.

`COc1cc(Cl)c(NC(=O)CC(C)S(=O)(=O)c2cc3c(cc2C)NC(=O)CO3)c(OC)c1` (stereo not drawn): the “activity change, negative = inhibition” value was -23.9%.

Regarding `COc1ccc(OCC(=O)Nc2nnc(-c3ccco3)s2)cc1`, the Potency is 56.2 µM (active).

As for `COCCCNC(=O)c1c(NC(=O)c2cc(=O)c3cc(C)c(C)cc3o2)sc2c1CCCC2`, the “activity change, negative = inhibition” value was 8.47%.

Take `CCc1cc2c(cc(C(=O)OC)n2Cc2nc(-c3ccc(C)cc3)oc2C)s1`: the “activity change, negative = inhibition” value was 6.26%.

As for `O=C(Nc1ccc(S(=O)(=O)Nc2nccs2)cc1)c1cc(-c2ccncc2)nc2ccccc12`, the Potency is 12.6 µM (active).

With `N#Cc1ccc(-c2cccs2)nc1SCc1ccc(Br)cc1`, the “activity change, negative = inhibition” value is -21.6%.
